# Data reported in the supplement of paper PMC10338343.
# ± gives the standard deviation.
# Tests used:
# [1] = system: MILI (PIWIL2) piRISC loaded with L1MC piRNA (26 nt); assay: pre-steady-state target cleavage rate (min^-1); guide: L1MC piRNA 5'p-UAACUAAAUACUAUGCAAGCUGUAGG; higher = faster piRNA-guided slicing of the target;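 further: 1 nM active piRISC with 0.1 nM target library at 33 °C single turnover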
# How it was run: (§1)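 At 33 °C in HEPES–potassium acetate buffer, a transcribed, DNA-blocked target RNA library […] was exposed for 0–8 or 0–960 min to 1 nM active affinity-purified piRISC carrying a single synthetic guide, with or without 500 nM GTSF1 partner protein. Uncleaved targets were sequenced and normalised to depth and to weakly complementary targets. With three trials pooled and k3 capped at 0.0001 min^-1, a burst-and-steady-state fit produced the pre-steady-state cleavage rate.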
# [2] = system: EfPiwi piRISC loaded with L1MC piRNA (26 nt); assay: pre-steady-state target cleavage rate (min^-1); auxiliary factor: 500 nM Ephydatia muelleri Gtsf1; guide: L1MC piRNA 5'p-UAACUAAAUACUAUGCAAGCUGUAGG; MIWI and MILI are mouse PIWI proteins and EfPiwi is from a freshwater sponge; tags in brackets are library labels; higher = faster piRNA-guided slicing of the target
# How it was run: as §1
# [3] = auxiliary factor: 500 nM mouse GTSF1
# [4] = auxiliary factor: none (no GTSF1)
Sequence,"pre-steady-state target cleavage rate [1, 3]","pre-steady-state target cleavage rate [1, 4]",pre-steady-state target cleavage rate [2]
UCCUGGAUCAGCUACCAUAGUAUUUAGUUA,0.145 ± 0.014,0.00343 ± 0.0016,0.00516 ± 0.0032
UCCUGGUACAGCUUGCAUAGUAUUUUCUAA,0.0489 ± 0.017,0.00383 ± 0.0034,0.0055 ± 0.0029
UCCUCCUACAGACUUGCAUAGUAUUUAGUUA,0.253 ± 0.02,0.00669 ± 0.0021,0.017 ± 0.006
UCCUCCUACAGCUUGCUUAGUAUUUAGUAA,0.203 ± 0.017,0.0037 ± 0.0021,0.00594 ± 0.0027
UCCUGCUAAGCUUGCAUAGUAUUUAGUUA,0.182 ± 0.018,0.00403 ± 0.0019,0.00771 ± 0.0024
UCCUCCUACAGCUAGCAUAGUAAUUAGUUA,0.159 ± 0.022,0.00372 ± 0.0022,0.00535 ± 0.002
UCCUGGAACAACUUGCAUAGUAUUUAGUUA,0.262 ± 0.022,0.0104 ± 0.0027,0.0809 ± 0.023
UCCUGCUACUGCUAGCAUAGUAUUUAGUUA,0.253 ± 0.017,0.0054 ± 0.0023,0.0129 ± 0.0034
UCCUGCUACAGGUUGCUUAGUAUUUAGUUA,0.227 ± 0.012,0.0118 ± 0.0038,0.0276 ± 0.0074
UCCUGGAACAGCUCGCAUAGUAUUUAGUUA,0.256 ± 0.012,0.00773 ± 0.0031,0.0171 ± 0.0048
UCCUCGUACAGCUUGCUUAGUAUUUAGUUA,0.286 ± 0.016,0.00785 ± 0.0024,0.0519 ± 0.012
UCCUGGAUCUGCUUGCAUAGUUUUUAGUUA,0.0213 ± 0.0057,0.00511 ± 0.002,0.00787 ± 0.0041
UCCUGGAUCAGCAUGCAUAGUUUUUAGUUA,0.0257 ± 0.0092,0.00668 ± 0.0023,0.00291 ± 0.0027
UCCUCCUACAGCUUGGUAAGUAUUUAGUUA,0.185 ± 0.017,0.00498 ± 0.0018,0.00379 ± 0.0034
UCCUGGAUCAGCUAGCAUAGUAUUUAGUUA,0.236 ± 0.012,0.00845 ± 0.0024,0.0313 ± 0.009
UCCUGGAUGAGCUUGCAUAGUAUAUAGUUA,0.24 ± 0.031,0.00759 ± 0.0023,0.00625 ± 0.0026
UCCUGGAUCAGUUUGCAUAGUAUUUAGUUA,0.24 ± 0.02,0.0104 ± 0.0027,0.128 ± 0.021
UCCUGGAUGUGGUUGCAUAGUUUUUAGUUA,0.0125 ± 0.0086,0.00954 ± 0.0033,0.00827 ± 0.0052
UCCUGGAUCUGGUUGCAUAGUAUUUAGUUA,0.158 ± 0.014,0.0105 ± 0.0029,0.0604 ± 0.015
UCCUGGAACAGCUAGCAUAGUAUUUAGUAA,0.275 ± 0.03,0.00673 ± 0.0025,0.00289 ± 0.0015
UCCUGCUACAGCUUGCAUAGUAUUUGAGUUA,0.135 ± 0.02,0.00331 ± 0.0024,0.0068 ± 0.0022
UCCUGGUACACCUUGCUUAGUAUUUAGUUA,0.134 ± 0.024,0.0117 ± 0.0037,0.00384 ± 0.0027
UCCUGGUACAGCUUGCAUAGUAUUUGAGUUA,0.178 ± 0.034,0.00534 ± 0.0027,0.00306 ± 0.0023
UCCUCCUACAGCUUGCAUAGUAUUUAGUUU [g2:g26:cont:t1U],0.35 ± 0.02,0.0339 ± 0.0087,0.265 ± 0.062
UCCUGCUACAGCUUGCAUAUUAUUUAGUUA,0.11 ± 0.016,0.00413 ± 0.0024,0.0119 ± 0.0034
UCCUCCAACAGCAUGCAUAGUAUUUAGUUA,0.282 ± 0.016,0.0108 ± 0.0025,0.0161 ± 0.0047

Sequence,"pre-steady-state target cleavage rate [1, 3]","pre-steady-state target cleavage rate [1, 4]",pre-steady-state target cleavage rate [2]
UCCUGCUACAGCUUGCAUAGUGAUUUAGUUA,0.0204 ± 0.0094,0.00369 ± 0.0028,0.00289 ± 0.0028
UCCUGGAUGAGCUCUGCAUAGUAUUUAGUUA,0.171 ± 0.01,0.0111 ± 0.0033,0.00721 ± 0.0028
UCCUGCUAUCAGCUUGCAUAGUAUUUAGUUA,0.268 ± 0.022,0.00819 ± 0.0029,0.0613 ± 0.015
UCCUGGUACAGGUUGCAUACUAUUUAGUUA,0.111 ± 0.033,0.00543 ± 0.0028,0.00258 ± 0.002
UCCUGGAACACCUUGCAUUGUAUUUAGUUA,0.14 ± 0.018,0.00474 ± 0.0027,0.00411 ± 0.0026
UCCUGGAUCAGCUUGCAAAGUAUUUAGAUA,0.126 ± 0.018,0.00353 ± 0.0024,0.00558 ± 0.0029
UCCUGGUUCAGCUAGCAUAGUAUUUAGUUA,0.239 ± 0.026,0.0116 ± 0.0027,0.0263 ± 0.0083
UCCUGGAUGAGCUUGCAUUGUAUUUAGUUA,0.139 ± 0.013,0.00846 ± 0.0023,0.00376 ± 0.0029
UCCUGGAAGAGCUUGCAUAGUAUUUUGUUA,0.21 ± 0.037,0.00584 ± 0.0025,0.00497 ± 0.0026
UCCUCCUACAGCUAGCAUUGUAUUUAGUUA,0.184 ± 0.013,0.00496 ± 0.0019,0.0127 ± 0.0042
UCCUGGAUGAGCUUUCAUAGUAUUUAGUUA,0.15 ± 0.018,0.00493 ± 0.0026,0.00433 ± 0.0018
UCCUGGAAGAGCUUGCAUUGUAUUUAGUUA,0.208 ± 0.011,0.00838 ± 0.0031,0.0104 ± 0.0029
UCCUGGAUGAGCUUGCAUAGUAUUUAGUA,0.223 ± 0.025,0.00747 ± 0.0025,0.00405 ± 0.0032
UCCUGGUACUGCUUGCAUAGUAUUUAGUUA,0.174 ± 0.023,0.0139 ± 0.0037,0.0105 ± 0.0034
UCCUGGAUGUGCUUGCAUAGUAUUUAGUUG [g2:g20:cont:t1G],0.179 ± 0.022,0.00877 ± 0.0027,0.00803 ± 0.0029
UCCUCCUACUGGUUGCAUAGUAUUUAGUUA,0.226 ± 0.021,0.00818 ± 0.0021,0.1 ± 0.025
UCCUGGAUCAGGUUGCAUAGAAUUUAGUUA,0.0266 ± 0.0065,0.00431 ± 0.0021,0.00305 ± 0.0023
UCCUGCUAGAGCUUGCAUAGUAAUUAGUUA,0.19 ± 0.02,0.00448 ± 0.0023,0.00471 ± 0.0019
UCCUGGAUGUGCUUGCAUAGUAUAUUAGUUA,0.111 ± 0.016,0.00381 ± 0.0027,0.0043 ± 0.0034
UCCUGCUACAGCUUGCAAAGUAUUAAGUUA,0.146 ± 0.019,0.00367 ± 0.0025,0.00445 ± 0.0021
UCCUGGAACAGCUUGCAAAGUAUUUAGAUA,0.085 ± 0.014,0.00298 ± 0.0022,0.0036 ± 0.0024
UCCUGCUACCAGCUUGCAUAGUAUUUAGUUA,0.24 ± 0.019,0.0115 ± 0.0033,0.0199 ± 0.0059
UCCUCCUACUGCUUGCAAAGUAUUUAGUUA,0.138 ± 0.011,0.00644 ± 0.0018,0.0558 ± 0.017
UCCUGGAUCACCUUGCAUAGUAUUAAGUUA,0.201 ± 0.034,0.00424 ± 0.0023,0.00509 ± 0.0039
UCCUGGAUCAGCUUGCAUAGUAUGUUAGUUA,0.199 ± 0.017,0.00633 ± 0.0025,0.031 ± 0.0087
